Our source for the ETS1 binding intensity and RUNX1 binding intensity values is the supplement of paper PMC10681739.

Assay [1] deals with T1, ETS1 (UniProt P14921).
T1 sequence: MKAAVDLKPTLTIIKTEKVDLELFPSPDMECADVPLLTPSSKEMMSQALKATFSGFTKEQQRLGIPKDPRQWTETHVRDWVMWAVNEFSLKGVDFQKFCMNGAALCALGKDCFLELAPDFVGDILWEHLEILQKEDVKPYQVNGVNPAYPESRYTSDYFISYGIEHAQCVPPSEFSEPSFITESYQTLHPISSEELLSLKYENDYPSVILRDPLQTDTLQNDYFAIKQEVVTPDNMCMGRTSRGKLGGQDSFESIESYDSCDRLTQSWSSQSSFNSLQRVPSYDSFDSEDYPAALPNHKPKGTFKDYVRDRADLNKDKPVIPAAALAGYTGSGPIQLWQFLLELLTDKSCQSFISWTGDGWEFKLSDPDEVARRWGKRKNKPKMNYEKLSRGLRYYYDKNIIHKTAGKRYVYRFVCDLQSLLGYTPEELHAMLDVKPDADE
Kind of assay: ETS1 binding intensity (PBM fluorescence), ETS1 alone (arbitrary fluorescence units); higher = stronger binding. Conditions: ETS1 concentration 1 nM; RUNX1 concentration 0 nM.

In assay [2] the target is RUNX1 (UniProt Q01196). The assay can be described thus: RUNX1 binding intensity (PBM fluorescence), RUNX1 alone (arbitrary fluorescence units); higher = stronger binding. As to conditions: RUNX1 concentration 2 nM; ETS1 concentration 0 nM. On the procedure:
(§1)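 Cooperative gcPBM on 36-bp genomic probes with neighbouring ETS1 and RUNX1 sites. Recombinant human RUNX1 (2 nM) was incubated alone or with ETS1 (25 nM) and detected with anti-RUNX1 antibody plus Alexa488 secondary. Values are medians over 4 replicate spots; the RUNX1+ETS1 data were normalised to the RUNX1-only data. The probes sit in constant array flanks that are not printed.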

The target in assay [3] is T1, ETS1. Kind of assay: ETS1 binding intensity (PBM fluorescence) in presence of RUNX1, normalised to ETS1-only experiment (arbitrary fluorescence units); higher = stronger binding. As to conditions: ETS1 concentration 1 nM; RUNX1 concentration 25 nM.
Assay [4] concerns the target RUNX1 (UniProt Q01196). The assay can be described thus: RUNX1 binding intensity (PBM fluorescence) in presence of ETS1, normalised to RUNX1-only experiment (arbitrary fluorescence units); higher = stronger binding. As to conditions: RUNX1 concentration 2 nM; ETS1 concentration 25 nM. The method, then:
as §1
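Throughout, for RUNX1 binding intensity (PBM fluorescence) in presence of ETS1, normalised to RUNX1-only experiment: Full-length recombinant human ETS1 or RUNX1 bound to double-stranded 36-bp genomic probes on microarrays, detected by protein-specific primary antibody and Alexa488 secondary, spot fluorescence as median of four replicate spots.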
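Throughout, for RUNX1 binding intensity (PBM fluorescence), RUNX1 alone: Full-length recombinant human RUNX1 bound to double-stranded 36-bp genomic probes on a high-density microarray, scored as Alexa488 fluorescence per spot via anti-RUNX1 antibody, median of four replicate spots.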

Sequence of RUNX1 (Q01196 whole entry): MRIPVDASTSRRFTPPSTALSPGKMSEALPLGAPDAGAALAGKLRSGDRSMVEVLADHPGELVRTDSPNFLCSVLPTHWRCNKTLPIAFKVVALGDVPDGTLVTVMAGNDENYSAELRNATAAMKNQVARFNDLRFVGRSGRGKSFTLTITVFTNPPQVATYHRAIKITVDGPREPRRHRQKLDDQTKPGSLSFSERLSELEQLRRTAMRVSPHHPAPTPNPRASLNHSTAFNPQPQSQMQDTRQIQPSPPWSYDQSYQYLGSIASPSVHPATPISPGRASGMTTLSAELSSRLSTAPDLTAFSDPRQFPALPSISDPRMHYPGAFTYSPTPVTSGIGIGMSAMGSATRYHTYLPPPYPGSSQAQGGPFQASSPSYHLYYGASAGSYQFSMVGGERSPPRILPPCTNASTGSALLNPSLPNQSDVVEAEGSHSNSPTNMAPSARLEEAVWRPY

For the sequence CGCCTCATTTCCTGTGCAACTGCGGTAAAAATAGGA, the ETS1 binding intensity in the assay with ETS1 [1] was 1860; in the assay with ETS1 [3], 5000. Further, the RUNX1 binding intensity turned out to be 1630 with RUNX1 [2] and 4630 with RUNX1 [4].
The matching figures for ACAGGAAATGTTAGAGGTTGAGTTAGCGGTTATGAG: 1620, 3640, 833 and 914.
The like results for GATGCTCTAACAGGAAGTGGGTTAAGGAGCTGCACT were, in that order, 12200, 14100, 673 and 2390.
With GCGACCCGACCCGGCGGAAACCACCTCGACAGCCTC, the ETS1 binding intensity turned out to be 915 in the assay with ETS1 [1] and 1000 with ETS1 [3]. The RUNX1 binding intensity came out at 953 in the assay with RUNX1 [2] and 941 in the assay with RUNX1 [4].
The like results for ATCTTACCCCGGAAATGACAACAGTGCCGCAAACTG were, in that order, 7580, 10400, 906 and 1620.
On to CGATGCTTCCGGCCTCCTATTGGGTGGTTTCTTGGC, for which the ETS1 binding intensity in the assay with ETS1 [1] was 895; with ETS1 [3], 1050. Moreover, the RUNX1 binding intensity in the assay with RUNX1 [2] came to 789; with RUNX1 [4] it was 2040.
The like results for CAAAGGTTAAATGCAGGATGTGGTTTCTGCAGACTC were, in that order, 2750, 25400, 922 and 3990.
On to AACATCCGGTTCCCGGTTCTGCCCCCTACCGCAGCT, for which the results for the ETS1 binding intensity with ETS1 [1] and with ETS1 [3] were 3190 and 5870, respectively. Besides, the RUNX1 binding intensity was determined as 917 with RUNX1 [2] and 3920 with RUNX1 [4].
Turning to GGGGAAAGGAAGAGGAAACCGCGAGTGCAAAGGCCC, the ETS1 binding intensity with ETS1 [1] was determined as 679; with ETS1 [3] it was 1580. The RUNX1 binding intensity in the assay with RUNX1 [2] stood at 1140; with RUNX1 [4] it was 2330.
The matching figures for GGTTTAACGTTTCCGGTTTGTGGCTAGTTTCTTGTC: 7540, 12500, 1060 and 3520.
For GCACCCTTCCTGCTTCCCACAGTGTGGTATAAGAGG, the results for the ETS1 binding intensity with ETS1 [1] and with ETS1 [3] were 412 and 475, respectively. Besides, the RUNX1 binding intensity was determined as 965 with RUNX1 [2] and 1560 in the assay with RUNX1 [4].
Turning to TATTTCCTGTGCACAGAAGCAGCTGGGCCGCAGAGT, the figures for the ETS1 binding intensity with ETS1 [1] and with ETS1 [3] were 557 and 680, respectively. Also, the values for the RUNX1 binding intensity in the assay with RUNX1 [2] and in the assay with RUNX1 [4] were 697 and 1940, respectively.
AAGGCGGTACTTCCTCCAGCATTTGCCGCAAGTTAT: the ETS1 binding intensity with ETS1 [1] was found to be 417; with ETS1 [3] it was 535. The RUNX1 binding intensity is 768 with RUNX1 [2] and 1250 in the assay with RUNX1 [4].
GCTGTGCCGGCAGGATGTGGTCTTTGGTTTCTGTTT: the ETS1 binding intensity with ETS1 [1] is 5560; in the assay with ETS1 [3], 12300. Moreover, the figures for the RUNX1 binding intensity in the assay with RUNX1 [2] and in the assay with RUNX1 [4] were 850 and 3250, respectively.
With TGAAGCCATGGTTTCCTGTCTGCGGCTCAGATCAAG, the ETS1 binding intensity in the assay with ETS1 [1] was 1020; with ETS1 [3] it was 1600. Moreover, the results for the RUNX1 binding intensity with RUNX1 [2] and in the assay with RUNX1 [4] were 717 and 1490, respectively.
For TTTGTCATATCAACAGGATGTGGTTCTCCCCTGGTT, the ETS1 binding intensity with ETS1 [1] came out at 6920; in the assay with ETS1 [3] it was 10700. Moreover, the RUNX1 binding intensity with RUNX1 [2] was determined as 905; in the assay with RUNX1 [4], 1530.
Consider CCTCTTGGTTTCCTGTCCCTCACCACAAGAAGCAGT, for which the ETS1 binding intensity with ETS1 [1] was 625; with ETS1 [3], 1520. Further, the RUNX1 binding intensity with RUNX1 [2] is 1540; with RUNX1 [4], 4520.
Regarding GTTTTCAAGGCAGGAAGTGGCTGTGGTGGCACGGAG, the ETS1 binding intensity was 13700 with ETS1 [1] and 21300 with ETS1 [3]. Besides, the RUNX1 binding intensity with RUNX1 [2] is 789; with RUNX1 [4], 1570.
In the case of TGCTTTTCAGGTGCAGGAAGTGGTTTGCCTTTGCCC, the ETS1 binding intensity stood at 7810 with ETS1 [1] and 11000 with ETS1 [3]. Further, the RUNX1 binding intensity with RUNX1 [2] was 788; with RUNX1 [4] it was 1200.
Consider GCCACTTCCGGTCACTCCCCGCTGCGGCCTCGCGCT, for which the ETS1 binding intensity with ETS1 [1] is 7030; in the assay with ETS1 [3] it was 8280. In addition, the RUNX1 binding intensity amounted to 1190 with RUNX1 [2] and 3940 with RUNX1 [4].
In the case of CTTCTGAGAGGAGGATGTGGTCAGATACCTACAAAT, the ETS1 binding intensity with ETS1 [1] was found to be 1030; with ETS1 [3], 7800. The RUNX1 binding intensity in the assay with RUNX1 [2] was 854; with RUNX1 [4], 1650.
In the case of TGAGCAAGTTCCTTCCTGTCTGTGGTCCAGGGTTTA, the ETS1 binding intensity was found to be 757 in the assay with ETS1 [1] and 881 in the assay with ETS1 [3]. Moreover, the RUNX1 binding intensity with RUNX1 [2] came to 747; with RUNX1 [4] it was 1510.
As to CCGCCACCGGAAGCGCCCTCCTAATCCCCGCAGCGC, the ETS1 binding intensity is 6290 with ETS1 [1] and 6170 in the assay with ETS1 [3]. The RUNX1 binding intensity was 978 with RUNX1 [2] and 1920 with RUNX1 [4].
As for CTTCACTATGCATCCTGTACTGCAACCACACCAAAC, the ETS1 binding intensity worked out at 587 in the assay with ETS1 [1] and 793 with ETS1 [3]. For the same sequence, the results for the RUNX1 binding intensity with RUNX1 [2] and in the assay with RUNX1 [4] were 1350 and 1910, respectively.
Turning to GCAGCTCTGGCAGGATGCGGTTAAATATGTAGCCAC, the results for the ETS1 binding intensity with ETS1 [1] and with ETS1 [3] were 2030 and 12800, respectively. For the same sequence, the RUNX1 binding intensity in the assay with RUNX1 [2] worked out at 2690; in the assay with RUNX1 [4], 11300.
As for TCTGTCGCACATCCGGTGTGAGCTGCGGGGCGGTGG, the figures for the ETS1 binding intensity in the assay with ETS1 [1] and with ETS1 [3] were 7930 and 10600, respectively. Moreover, the RUNX1 binding intensity in the assay with RUNX1 [2] is 753; in the assay with RUNX1 [4], 1640.
As to AGTTGGTTCCTTCCGGTGGGTTTGTGGGCTTGGGGT, the results for the ETS1 binding intensity with ETS1 [1] and with ETS1 [3] were 1400 and 2230, respectively. Besides, the RUNX1 binding intensity is 763 with RUNX1 [2] and 1880 in the assay with RUNX1 [4].
The matching figures for AGCGGCCGAAGGAAGTGACGTTTGCGGCAGTAAGGC: 997, 1450, 1130 and 1300.
The matching figures for AACTGTCTCTACCCAGGAAGTGGTTTTATTTAAAAG: 5160, 14900, 1020 and 2190.
The like results for GCTGTCCGTTTCCGAGATGTTAATGCGGGATCTTGC were, in that order, 473, 402, 920 and 988.
As for GCACCGTACCCGGAACTGCTCCCTCCCGCAGGCGCA, the ETS1 binding intensity in the assay with ETS1 [1] was 539; in the assay with ETS1 [3], 540. The results for the RUNX1 binding intensity in the assay with RUNX1 [2] and in the assay with RUNX1 [4] were 930 and 950, respectively.
The like results for GTTCTCCTTCCTGTGCCGAGTGTGGTTTGCTATCAA were, in that order, 580, 622, 1250 and 2400.
As for ATCTCCACATCCTCCCCATCGACCGCATGGTTTACC, the ETS1 binding intensity was determined as 439 with ETS1 [1] and 653 with ETS1 [3]. For the same sequence, the RUNX1 binding intensity with RUNX1 [2] came to 1970; in the assay with RUNX1 [4], 3450.
AACTTCCTCCGCGCGGGGCCACTGCTACCACAAAGG: the ETS1 binding intensity was found to be 373 with ETS1 [1] and 588 in the assay with ETS1 [3]. In addition, the values for the RUNX1 binding intensity with RUNX1 [2] and with RUNX1 [4] were 1070 and 2540, respectively.
CCCCTTAGCACAGGATGTGGTCTTTGCATCTTCATT: the ETS1 binding intensity stood at 4640 in the assay with ETS1 [1] and 7360 in the assay with ETS1 [3]. For the same sequence, the figures for the RUNX1 binding intensity with RUNX1 [2] and in the assay with RUNX1 [4] were 1040 and 2960, respectively.
As for GAGGTGCCGGAAGCCAGTAGGTGGTTTTGGGTGCTA, the ETS1 binding intensity in the assay with ETS1 [1] is 1530; with ETS1 [3] it was 2120. Moreover, the RUNX1 binding intensity with RUNX1 [2] worked out at 695; with RUNX1 [4], 1180.
As to CAACTGACCGGACAGAACACAGCCACAAAACACGAG, the ETS1 binding intensity with ETS1 [1] turned out to be 512; with ETS1 [3], 507. Also, the RUNX1 binding intensity with RUNX1 [2] amounted to 944; in the assay with RUNX1 [4], 824.
